Rows were chosen to be rich in hits. Some 18% of all compounds tested hit in one or more screens of this group.
VP16 counter: counter-screen for ROR gamma inhibitors: Gal4-VP16 reporter; Drosophila S2 Gal4-VP16 UAS-luciferase, luminescence, 20 h; Potency, µM (top dose mostly 53.6 µM), usual class: inhibitors; actives 3.5% (n = 310,000);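 further: Gal4-VP16 expression switched on by copper sulfate through the metallothionein promoter; nearly all actives have a fitted effect of over 50% in size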
TDP1 cell CPT: DT40-hTDP1 cell growth loss with CPT; AID 686979; Potency, µM (top dose mostly 46.2 µM), usual class: inhibitors; actives 12% (n = 420,000); chicken DT40 Tdp1-/-;hTDP1 cells + 20 nM CPT, ATP luminescence, 48 h; further: nearly all actives have a fitted effect of over 55% in size
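Chicken DT40 Tdp1-/- cells complemented with human TDP1, 400 cells/well, exposed to compounds plus 20 nM camptothecin for at least 48 h at 37 C; viability read as ATP content by CellTiter-Glo luminescence.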
IL1B secr inh: blocks inflammasome-driven IL-1 beta release; activity change, % at 57.5 µM; actives 4.7% (n = 360,000); THP-1 LPS/ATP IL-1B secretion, AlphaLISA, 16 h; stronger effect = lower value; in the data active means activity change below about -50%; inconclusive means mostly about -30% to -49%
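Secreted IL-1B measured by AlphaLISA bead assay after 16 h compound exposure of THP-1 cells; compounds (final up to 57.5 uM) added 1 h before LPS (250 ng/mL) and ATP (1.25 mM) stimulation; lower signal means less secretion.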
TDP1 cell noCPT: qHTS for Inhibitors of human tyrosyl-DNA phosphodiesterase 1 (TDP1): qHTS in cells in absence of CPT; AID 686978, 2013; DT40 Tdp1-/- hTDP1 cells, no CPT, ATP luminescence, 48 h; Potency, µM (series often up to 46.2 µM), usual class: inhibitors; actives 15% (n = 420,000); further: nearly all actives have a fitted effect of over 55% in size
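Growth of hTDP1-complemented DT40 Tdp1-knockout cells is measured by ATP luminescence after at least 48 hr compound exposure at 37 °C, with DMSO substituting for the 20 nM CPT used in the parallel screen.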
RORgamma inh: ROR gamma (mouse) transcription inhibition | Drosophila S2 Gal4-RORgamma UAS-luciferase reporter, 20 h | AID 2551 | actives 5.4% (n = 310,000) | Potency, µM (top dose mostly 53.6 µM), most hits filed as inhibitors | P51450; further: nearly all actives have a fitted effect of over 60% in size
Target sequence (P51450 whole entry, looked up, the tested form may be a part): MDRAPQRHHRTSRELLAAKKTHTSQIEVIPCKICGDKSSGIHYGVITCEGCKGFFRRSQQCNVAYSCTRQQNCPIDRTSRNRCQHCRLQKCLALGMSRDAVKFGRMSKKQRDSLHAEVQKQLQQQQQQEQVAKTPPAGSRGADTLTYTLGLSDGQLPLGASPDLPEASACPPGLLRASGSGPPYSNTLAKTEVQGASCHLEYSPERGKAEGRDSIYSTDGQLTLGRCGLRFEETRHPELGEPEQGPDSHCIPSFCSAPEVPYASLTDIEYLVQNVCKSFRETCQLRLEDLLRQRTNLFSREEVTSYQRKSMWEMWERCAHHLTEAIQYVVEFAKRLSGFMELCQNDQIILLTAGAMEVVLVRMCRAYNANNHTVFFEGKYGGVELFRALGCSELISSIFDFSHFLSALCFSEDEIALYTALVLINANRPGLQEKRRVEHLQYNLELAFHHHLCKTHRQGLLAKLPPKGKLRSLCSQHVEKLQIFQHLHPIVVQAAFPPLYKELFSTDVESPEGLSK
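Read-out: Photinus luciferase luminescence; inhibitors lower reporter signal. Insect Schneider cells with Gal4-ROR gamma fusion under metallothionein promoter, UAS reporter; 700 uM final copper sulfate induction, 20 hr, ambient temperature.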
LDHA inh: blocks human lactate dehydrogenase A. P00338. purified LDHA, NADH/diaphorase-resazurin fluorescence; stronger effect = lower value. activity change, % (values are at about 110 or 230 µM). actives 0.15% (n = 480,000). AID 1347041; in the data active means activity change below about -30%; inconclusive means mostly about -25% to -30%
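Resorufin fluorescence (ex540/em590), read at 0 and 20 min after diaphorase/resazurin addition, reports the NADH left after a 5 min room-temperature reaction of 2 nM human LDH5 with 0.06 mM NADH and 0.2 mM pyruvate.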
Numbers stand for hits; i = inactive; ? = inconclusive; nt = not tested or not shown; [ ] = dose if it differs, or a comment. Unless noted, the call rests on the fitted dose curve; in most records, active means well fitted curve in the direction sought with a large enough effect; inconclusive means small, poorly fitted or top-dose-only effect, or another doubt; inactive means no such curve, though single readings can be large; an effect the other way counts as inactive or inconclusive.

SMILES	VP16 counter	TDP1 cell CPT	IL1B secr inh	TDP1 cell noCPT	RORgamma inh	LDHA inh
CN(Cc1ccccc1)C(=O)c1ccc2c(c1)N(Cc1ccccc1F)C(=O)c1ccccc1S2(=O)=O	nt	?	nt	9.2µM	nt	i
O=C(CSc1nc2ccccc2s1)N1CCN(C(=O)c2ccco2)CC1	i[0.365 µM]	i	i	?	i	i
COc1ccc(-n2cc(-c3ccccc3)c3c(NCCOCCO)ncnc32)cc1	i	?	i	?	i	i
CCC[N+]1(CC#CCC(c2ccccc2)c2ccccc2)CCCCC1	i	1.5µM	-85	1.3µM	i	i
CCCCCn1cc2c(c1-c1ccc(Br)cc1)c(=O)n(C)c(=O)n2C	nt	18µM	nt	21µM	nt	i
CC(C)N1C(=O)S/C(=C\c2ccc(-c3ccc(Cl)c(C(=O)O)c3)o2)C1=O	2.5µM	?	i	?	?	i
O=C1Nc2cc(C(=O)N3CCN(c4ccccn4)CC3)ccc2S/C1=C\c1ccccc1	i	i	i	?	?	i
O=C(Nc1cccc(Cl)c1)c1cc2c(=O)n3ccccc3nc2n1Cc1ccccc1	nt	nt	nt	nt	nt	i
Cc1ccc(NC(=O)c2c(C)oc3ncnc(N4CCCCC4)c23)c(C)c1	nt	18µM	nt	?	nt	i
Cc1nc2sc3c(c2c2nc(C(=O)NCCN(C)C)nn12)CCCC3	nt	nt	nt	nt	nt	i
COc1cc(CN(C(=O)COc2ccccc2C)c2ccccn2)cc(OC)c1OC	nt	nt	nt	nt	nt	i
Cc1ccc(CN(Cc2ccccc2)C(=S)Nc2ccccc2C)o1	?	?	i	?	7.08µM	i
CC(C)c1cccc(C(C)C)c1NC(=O)COC(=O)Cc1n[nH]c(=O)c2ccccc12	nt	nt	nt	nt	nt	i
COc1ccc2c(c1)c(C(=O)CN1CCOCC1)c(C)n2C	i	i	i	i	i	i
COc1ccc(/C=C(\C#N)c2nc3cc(C)c(C)cc3[nH]2)cc1Br	nt	nt	nt	nt	nt	i
CCN(CC)c1ccc(C(=C2C=CC(=[N+](CC)CC)C=C2)c2ccc(N(CC)CC)cc2)cc1	nt	0.92µM	?	0.731µM	nt	i
O=C(CSc1nc2ccccc2s1)Nc1ccc(F)c(F)c1F	nt	nt	nt	nt	nt	i
CC(=O)c1csc(NC(=O)c2nn(C)c(=O)c3ccccc23)n1	nt	nt	nt	nt	nt	i
CCCCCCNC(=S)Nc1ccc(F)cc1	nt	nt	nt	nt	nt	i
Fc1ccc(CN2CCN3CCCC3C2C2CCCCC2)cc1F (stereo unspecified)	i	23µM	i	18µM	i	i
CC(C)Cn1c(N)c(C(=O)CSc2ncccn2)c(=O)n(C)c1=O	nt	?	i	10.3µM	nt	i
NC(=O)CC(NC(=O)c1ccc(Br)cc1)c1ccc(N2CCN(c3ccc(F)cc3)CC2)c([N+](=O)[O-])c1 (stereo unspecified)	i	26µM	i	23µM	?	i
S=C(NCc1cccc(Cl)c1)NCc1ccco1	?	i	?	i	i	i
CCc1ccc2nc(SCC(=O)Nc3ccccc3N3CCOCC3)c(C#N)cc2c1	i	4.61µM	i	4.11µM	i	i
O=C(NCC1CCCCC1)c1cccc(-c2ccc(O)cc2)c1	?	?	-53	21µM	?	i
SMILES	VP16 counter	TDP1 cell CPT	IL1B secr inh	TDP1 cell noCPT	RORgamma inh	LDHA inh
COc1ccc(/C=C(/NC(=O)c2ccccc2)C(=O)N/N=C/c2sccc2C)cc1	?	i	i	i	12.6µM	i
CCOc1ccc(OCC)c(NC(=O)CCc2nc3cccnc3n2-c2ccccc2)c1	nt	21µM	nt	?	nt	i
COc1cc(/C=C(/C#N)c2nc3ccccc3c(=O)[nH]2)ccc1O	i	i	i	i	i	i
COC(=O)CCC(=O)c1cc(OC)ccc1OC	nt	nt	nt	nt	nt	i
COc1ccc(Cl)cc1NC1=C(C(=O)N2CCOCC2)S(=O)(=O)c2ccccc21	nt	nt	nt	nt	nt	i
CC(C)=CCC/C(C)=C/CNC(=O)CC1C[C@H](C(=O)N2CCCCC2)[C@@]2(C)c3[nH]c4ccccc4c3CCN2C1=O (stereo partly specified)	nt	21µM	i	13µM	nt	i
c1ccc2c(c1)oc1c(Nc3ccc4c(c3)OCCO4)ncnc12	i	8.91µM	i	?	i	i
CN1/C(=C\C(=O)COC(=O)CNC(=O)c2ccccc2F)C(C)(C)c2ccccc21	i	i	i	i	i	i
COc1ccc(NC(=O)c2ccco2)cc1NC(=O)c1ccc(OC(C)C)cc1	nt	?	nt	21µM	nt	i
Cc1cccc2c(-c3ccccc3)c(-c3ccccc3)[nH]c12	nt	nt	nt	nt	nt	i
CCOC(=O)CSc1nc2ccccc2c(=O)n1CCN1CCOCC1	i	i	i	i	i	i
COc1cc2ccccc2cc1C(=O)N1CCC(C(=O)c2ccc3c(c2)OCCO3)CC1	nt	nt	nt	nt	nt	i
O=C(NC1CC1)c1c(-n2cnnn2)sc2c1CCCC2	nt	nt	nt	nt	nt	i
CCOC(=O)C1=C(CSc2nc3c(cc2C#N)CCC3)OC(N)=C(C#N)C1c1ccccc1 (stereo unspecified)	i	29µM	i	?	i	i
O=C(CCN1C(=O)/C(=C/c2ccccc2)SC1=S)Nc1ccccn1	i	i	i	i	i	i
O=C(Nc1ccccc1)c1cc(C2CCCCN2C(=O)c2cccs2)on1 (stereo unspecified)	nt	?	i	18µM	nt	i
CC(=O)Nc1ccc(N2C(=O)C(=O)/C(=C(/O)c3ccccc3)C2c2ccccc2)cc1 (stereo unspecified)	nt	nt	nt	nt	nt	i
Cc1ccc([N+](=O)[O-])cc1S(=O)(=O)NCCc1c(C)[nH]c2ccccc12	?	i	i	i	i	i
CCOC(=O)/C(C(N)=NCC(C)C)=C(/O)c1ccccc1	i	i	-81.0	?	i	i
CCOc1ccc(NC(=O)/C(C#N)=C/c2c[nH]c3ccccc23)cc1	nt	nt	nt	nt	nt	i
COCCCNC(=S)N/N=C/c1ccc2ccccc2c1	18µM	i	i	i	4.5µM	i
Cc1ccc(CS(=O)(=O)Cc2ccc(C(=O)NCc3cccs3)o2)cc1	i	18µM	i	i	i	i
O=C(NN1CCOCC1)c1cc(-c2ccncc2)nc2ccccc12	i	i	i	i	i	i
CCCCCCN1C[C@H](n2cc(C3CC3)nn2)[C@@H](O)C[C@@H]1c1ccc(C)cc1	nt	21µM	i	12µM	nt	i
S=C(NCc1cccc(Cl)c1)NC1CCCCC1	14µM	i	i	?	2.8µM	i
SMILES	VP16 counter	TDP1 cell CPT	IL1B secr inh	TDP1 cell noCPT	RORgamma inh	LDHA inh
Cc1ccc(Cl)cc1NC(=O)CCc1ncc(-c2ccc(F)cc2)o1	nt	nt	nt	nt	nt	i
O=C(CSc1nc2nn(-c3ccccc3)c(=O)c-2c2n1CCCCC2)Nc1ccccc1[N+](=O)[O-]	nt	21µM	i	?	nt	i
CCN1C(=O)[C@H]2[C@@H](c3ccc(C(F)(F)F)cc3)N[C@]3(CCCN(Cc4ccc(OC)cc4)C3=O)[C@H]2C1=O	nt	21µM	i	10µM	nt	i
Cc1cccc(N2CCN(C(=O)Cn3c(C)c4cnn(-c5ccccc5)c(=O)c4c3C)CC2)c1C	nt	7.31µM	nt	5.8µM	nt	i
CCCc1cc(C(=O)Nc2ccc(C(=O)c3ccc(C)cc3)cc2)n(C)n1	i	14.6µM	-62.5	?	?	i
Cc1cccc(CSC2=NCCN2S(=O)(=O)c2ccc(F)cc2)c1	i	16µM	i	?	i	i
COCCCNC(=O)c1cc2c(-c3cccc(OC)c3)nn(C)c2s1	i	?	i	?	i	i
COc1ccc(-c2cnnc(N/N=C/c3ccc(O)c(OC)c3)n2)cc1	i	5.2µM	i	5.2µM	i	i
CC(NC(=O)c1cccs1)C1CC2CCC1C2 (stereo unspecified)	nt	nt	nt	nt	nt	i
